# Screens: PubChem, Sanford-Burnham Center for Chemical Genomics
# An excerpt weighted towards active compounds, which were near 28% of everything screened.
# CYP2C9 activ: activators of human CYP2C9; recombinant CYP2C9, luciferin-H conversion, luminescence; stronger effect = higher value; factor 1 = untreated enzyme, 0 = blocked; 96,000 tested, 1.4% active; P11712; activation factor at 5 µM;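 active = activation factor of 2 or more for CYP2C9 at a 5 µM dose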;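 note: 0 = sulfaphenazole-blocked wells and 1 = vehicle-only wells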
# CYP2C9 inhib: human CYP2C9 inhibition | CYP2C9 Supersomes, luciferin-H conversion, luminescence | AID 777 | inhibition, % at 5 µM | P11712 | 96,000 tested, 20% active;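 active = blocking of liver enzyme CYP2C9 beyond about 50% at 5 µM, limit read from the data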
# PTK2B oligo ant: antagonists of human Pyk2 oligomerization. Q14289. Q293 cells, Pyk2 FERM NanoBiT luminescence; stronger effect = lower value. z-score (the deposit names both 25 µM and 10 µM). 99,000 tested, 0.83% active. AID 1347419;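 active = Z-score of -3 or lower, scaled per plate to the spread of control and sample wells; inactive = z-score above -3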;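 note: negative z-score means lost luminescence so less FERM oligomerization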
# CYP2C19 inh: inhibitors of human CYP2C19. AID 778. 96,000 tested, 21% active. CYP2C19 Supersomes, luciferin-H EGE luminescence, 30 min. P33261. inhibition, % at 5 µM;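 active = CYP2C19 inhibition above a set limit at 5 µM in the primary screen, cut at about 50% in these data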;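 note: plate controls were negative control wells for no effect and 2.5 mM tranylcypromine positive control for full effect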
# Target sequence (P33261 whole entry, looked up): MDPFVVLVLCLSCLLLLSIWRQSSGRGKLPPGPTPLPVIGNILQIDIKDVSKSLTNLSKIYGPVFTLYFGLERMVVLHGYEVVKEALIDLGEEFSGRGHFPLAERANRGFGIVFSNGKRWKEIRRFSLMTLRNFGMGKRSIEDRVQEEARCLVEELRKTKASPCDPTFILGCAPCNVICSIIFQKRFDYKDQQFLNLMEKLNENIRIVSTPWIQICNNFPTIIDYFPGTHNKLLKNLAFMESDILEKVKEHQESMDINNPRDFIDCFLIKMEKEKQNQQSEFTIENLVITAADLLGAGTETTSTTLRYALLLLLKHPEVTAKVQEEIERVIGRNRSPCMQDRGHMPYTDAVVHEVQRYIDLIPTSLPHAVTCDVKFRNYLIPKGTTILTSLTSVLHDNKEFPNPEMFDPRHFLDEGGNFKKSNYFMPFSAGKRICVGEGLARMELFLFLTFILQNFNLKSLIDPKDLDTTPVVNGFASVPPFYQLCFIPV
# CYP2C19 activ: activators of human cytochrome P450 2C19 | P33261 | recombinant CYP2C19, luciferin-H EGE luminescence; stronger effect = higher value; 0 = fully inhibited enzyme, 1 = untreated enzyme | activation factor at 5 µM | 96,000 tested, under 10 active;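 active = activation factor of at least 2 at 5 µM in the primary screen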;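 note: 0 = wells with 2.5 mM tranylcypromine and 1 = vehicle-only wells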
# * marks the source's active call; other numbers are inactive results; · = not tested or not shown.
SMILES,CYP2C9 activ,CYP2C9 inhib,PTK2B oligo ant,CYP2C19 inh,CYP2C19 activ
CC1=C(C(=O)Nc2ccccc2)C2(CCCCC2)C(C#N)=C(S)N1,0.2,84*,0.17,68*,0.3
Cc1ccc(S(=O)(=O)NC(CC(=O)n2nc(C)cc2C)c2ccccc2)cc1 (stereo not drawn),0.1,94*,-0.84,100*,0
COCC(C)n1c(C)cc(C(=O)COC(=O)c2ccc(N3CCCC3=O)cc2)c1C (stereo not drawn),1,2,-0.2,13,0.9
O=S1(=O)N=C(Nc2ccc(N3CCOCC3)cc2)c2ccccc21,·,·,0.12,·,·
N#Cc1cc2c(nc1SCc1cccnc1)CCC2,0.8,23,0.6,87*,0.1
COc1ccc(CNC(=S)N/N=C/c2ccc(OC)c(OC)c2)cc1,0.4,63*,0.58,5,1
CC(C(=O)Nc1ccc2c(c1)OCCO2)N1CCN(C(=O)c2ccco2)CC1 (stereo not drawn),0.9,10,0.28,-8,1.1
O=C1CC(NCc2ccc3c(c2)OCO3)C(=O)N1CCc1ccccc1 (stereo not drawn),0.5,47,-0.02,75*,0.3
C=CCn1c(SCC(=O)NCc2ccc3c(c2)OCO3)nnc1C1CCCCC1,0.4,58*,0.79,53*,0.5
Cc1c(NC(=O)C2(c3ccccc3)CCCC2)c(=O)n(-c2ccccc2)n1C,1.1,-14,2.1,7,0.9
O=C(NCCCn1ccnc1)c1cc2c(s1)CCCCC2,0.3,73*,-0.02,93*,0.1
COc1cc(C)nc(OCCNC(=O)COc2ccc(Cl)cc2C)n1,0.5,46,0.05,73*,0.3
CCOC(=O)N1CCC(NC(=O)c2csc3c2CCCC3)CC1,1.3,-29,·,14,0.9
Cc1ccc(OCC(=O)Nn2cnnc2)c(Br)c1,·,·,0.23,·,·
CN(C)C(=C(C#N)C#N)N1CCN(c2ccc(Cl)c(Cl)c2)CC1,0.4,64*,-0.52,56*,0.4
O=C(OCc1cc2ccccc2[nH]c1=O)c1ccncc1,·,·,-0.56,·,·
O=C(CCSc1ccccc1)NCC1CCCO1 (stereo not drawn),1,1,0.67,72*,0.3
COc1ccccc1NC(=S)NNC(=O)c1c(Cl)c(C)nn1C,0.3,66*,1.6,7,0.9
CCn1c(SCC(=O)NCCc2ccc(Cl)cc2)nnc1-c1cccs1,0.2,81*,0.06,78*,0.2
CCOC(=O)C1(CC/C(C)=N\NC(N)=O)CC(C)(C)OC1=O (stereo not drawn),·,·,0,·,·
Cc1nc2ccccc2n1S(=O)(=O)N(C)C,0.8,20,-0.65,19,0.8
O=C(CSc1ccccc1Cl)N1CCC(c2nc3ccccc3s2)CC1,0.5,46,0,39,0.6
Nc1cc(=O)[nH]c(SCc2nc3ccccc3n2Cc2ccccc2)n1,0.2,82*,0.29,47,0.5
O=C(NCc1ccccn1)C1CC(c2ccc(Cl)c(Cl)c2)=NO1 (stereo not drawn),1.1,-6,1.9,24,0.8
Cc1ccc(NC(=O)CN(c2ccccc2F)S(C)(=O)=O)cc1,0.5,48,-0.29,76*,0.2
SMILES,CYP2C9 activ,CYP2C9 inhib,PTK2B oligo ant,CYP2C19 inh,CYP2C19 activ
Cc1cc(N2CCC(C(=O)NCC3CC3)CC2)nc(-c2ccccc2)n1,0.4,62*,1.3,73*,0.3
COc1cccc(NC(=O)C2CC(=O)N(C)C(=Nc3cccc(F)c3)S2)c1 (stereo not drawn),0.5,45,-1.6,19,0.8
COc1ccc(NCC(=O)Nc2ccc(C#N)cc2)cc1Cl,0.3,69*,-0.59,69*,0.3
COc1cccc(-c2csc(N3CCN(Cc4ccccc4)CC3)n2)c1,0.8,24,0.43,13,0.9
CSc1cc(-c2ccc(Cl)cc2)c(C(=O)NN)s1,0.3,65*,-1.7,70*,0.3
COc1cc(NS(=O)(=O)c2ccc(NC(=O)COc3ccc(C)cc3C)cc2)nc(OC)n1,0.3,69*,-0.56,1,1
O=C(Nc1ccc(F)c(F)c1)c1ccc(F)c(S(=O)(=O)N2CCOCC2)c1,0.8,16,·,0,1
O=C1NCC(c2ccccc2)C1C(=O)N/N=C\c1ccc(-c2ccc(Cl)c(Cl)c2)o1 (stereo not drawn),0.3,67*,1.6,26,0.7
CCc1nnc(NC(=O)C(NS(=O)(=O)c2ccc3c(c2)OCCO3)C(C)C)s1 (stereo not drawn),0.1,90*,0.57,95*,0.1
Cc1ccc(OCc2nc(-c3ccc(Cl)cc3)n[nH]2)cc1,0.1,94*,-1.2,95*,0
Cc1ccc(C)c(NC(=O)c2nc(-c3ccccc3)n(-c3ccccc3)n2)c1,0.3,71*,-3,79*,0.2
COCC(O)CSc1nc(C)[nH]c1[N+](=O)[O-] (stereo not drawn),1.2,-19,0.37,-10,1.1
CCC(c1nnnn1Cc1cccs1)N1CCN(c2nc3ccccc3s2)CC1 (stereo not drawn),0.6,42,-2.7,41,0.6
COc1cc(C(=S)N2CCOCC2)cc(OC)c1OS(=O)(=O)c1ccc(NC(C)=O)cc1,0.6,36,-0.3,58*,0.4
CC(=O)Nc1nc(C2COc3ccccc3O2)cs1 (stereo not drawn),0.7,31,0.43,39,0.6
O=C(OCC(=O)N1CCCC1)c1ccccc1OCc1ccccc1,0.9,11,0.15,12,0.9
COc1cc(-c2cc(OC)c3c(C)oc(C)c3c(=O)c2)ccc1O,0.1,94*,-0.25,42,0.6
COc1ccc(C2C3C(=O)N(Cc4ccccc4)C(=O)C3ON2c2ccccc2)c(OC)c1OC (stereo not drawn),0.5,49,0.39,21,0.8
COC(=O)c1sc(NC(=O)Cc2cccs2)nc1C,0.4,57*,-1.2,43,0.6
Cc1ccc(OCC(=O)Nc2ccc([N+](=O)[O-])cn2)cc1C,·,·,1.9,·,·
O=S(=O)(/N=C(/c1ccc(Cl)cc1)N1CCOCC1)c1ccc(Cl)cc1,1,-3,1.8,0,1
CCN(CC)S(=O)(=O)c1ccc(-c2nnc(SCC(=O)Nc3nc(C)cs3)o2)cc1,0.5,46,-0.37,7,0.9
COc1ccc(C(C(=O)NC2CCCCC2)N(C(=O)CCCC(=O)Nc2ccccn2)c2ccc3c(c2)OCCO3)cc1 (stereo not drawn),0.7,27,1.8,41,0.6
Cc1nc(SCC(=O)N2c3ccccc3Sc3ccccc32)n[nH]1,0.6,36,0.62,60*,0.4
O=C(NC1CCc2ccccc21)C1CCN(S(=O)(=O)c2ccc(-n3cnnn3)cc2)CC1 (stereo not drawn),1.2,-23,0.98,-18,1.2
CS(=O)(=O)N(CCc1ccccc1)CC(=O)NCc1cccnc1,0.6,36,0.57,93*,0.1
